Bioassay records (PubChem BioAssay)
EWS-Fli inh = EWS/Fli transcriptional activity inhibition | A673 NR0B1-luciferase reporter, viability-normalised | inhibition, % at 12.6 µM | 0.67% of 350,000 active;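 active means mean inhibition of at least 50% after viability correction, with every replicate also passing that limit; inconclusive means mean reaches 50% but only one of two replicates passes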;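 further: firefly luciferase signal divided by Alamar Blue viability fluorescence both relative to DMSO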
Wnt act = Wnt/beta-catenin pathway activation | Wnt/beta-catenin reporter cell assay, activator, plate reader | activation, % at 9.35 µM | 1.2% of 300,000 active | AID 743398; in the data active means activation above about 30%, passing the limit was not always enough; inconclusive means no clear call, values can overlap the other calls;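 further: 0% = neutral control wells and 100% = positive control wells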
PAX8 inh HTS = lowers PAX8-driven luciferase in RMG-I cells | RMG-I TPO-luciferase reporter, SteadyGlo, 24 h | inhibition, % at 12.6 µM | 1.2% of 360,000 active | AID 652154;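 active means mean replicate inhibition at least 60% with every replicate also reaching 60%; inconclusive means only one of the two criteria is met; inactive means mean below 60% and not all replicates reaching 60%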;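 further: luciferase light reporting Pax8 driven TPO promoter activity; plate controls were median of neutral control wells for no effect and mitoxantrone controls for full effect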
esBAF inh = inhibitors of esBAF chromatin remodeling in mouse ES cells; Bmi1-luciferase knock-in reporter, 24 h; 100% = twice the neutral-well signal; reporter increase, % at 12.5 µM; 2% of 350,000 active; in the data active means activation above about 40%; inconclusive means no clear call, values can overlap the other calls;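 further: 0% = median of the plate's neutral control wells and 100% = double that signal; a rise in the Bmi1 reporter signal indicates esBAF inhibition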
TRPM1 prom inh = MITF TRPM1 promoter inhibition in SK-MEL-5 cells. AID 488899. 0.83% of 330,000 active. inhibition, % at 12.5 µM. SK-MEL-5 TRPM1 promoter luciferase, 24 h;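 active means mean inhibition across replicates of 60% or more, whatever share of single replicates reaches that level; inconclusive means some that reach 60%, reason not given; inactive means mean inhibition across replicates below 60%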
MITF TRPM1 HTS = activators of MITF-driven TRPM1 promoter activity in SK-MEL-5 cells; 0.75% of 300,000 active; SK-MEL-5 TRPM1-promoter luciferase, 24 h; % of positive control, neutral wells = 0; activation, % at 12.5 µM;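 active means mean activation of at least 80% with every replicate also reaching 80%; inconclusive means mean reaches 80% but some replicate falls short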;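 further: 0% = neutral control wells and 100% = parthenolide positive control wells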
* = called active by the depositor; ? = inconclusive; . = no result given. A selection: hits, their analogues and other compounds. The true share with any hit is near 4%.

SMILES	EWS-Fli inh	Wnt act	PAX8 inh HTS	esBAF inh	TRPM1 prom inh	MITF TRPM1 HTS
CN1C[C@@H]2[C@H](c3ccccc31)[C@@H](CO)N2C(=O)C1CCCCC1	-3	.	4	3	.	.
COc1ccc(CN(C)C[C@H]2OCCCC[C@H](C)Oc3ccc(NC(=O)Nc4ccc(C(F)(F)F)cc4)cc3C(=O)N([C@H](C)CO)C[C@@H]2C)cc1	71*	.	83*	2	.	.
O=C(NCCO)c1cc2ccccc2cc1O	.	.	.	0	8	-8
NC(=O)c1ccsc1NC(=O)c1ccc([N+](=O)[O-])o1	58*	9	89*	10	67*	-66
O=C(Nc1scc(-c2ccccc2)c1C(=O)O)c1ccc(F)cc1	-48	0	-66	22	2	.
C[C@H](CO)N1C[C@H](C)[C@@H](CN(C)S(=O)(=O)c2cccs2)Oc2ccc(NC(=O)NC3CCCCC3)cc2CC1=O	0	.	10	2	.	.
CCC(OC(=O)c1ccc(S(C)(=O)=O)c([N+](=O)[O-])c1)C(=O)NC1C2CC3CC(C2)CC1C3 (stereo unspecified)	47	-3	94*	-88	.	.
Cc1ccc2c(c1)c(/C=C/c1cc[n+](C)cc1)c(C)n2C	57*	2	?	-10	?	-58
CCCNC(=O)C[C@@H]1C[C@H]2c3cc(NC(=O)COC)ccc3O[C@H]2[C@H](CO)O1	-3	.	6	3	.	.
CCCNC(=O)N(C)C[C@H]1Oc2cc(C#CC3CC3)ccc2S(=O)(=O)N([C@@H](C)CO)C[C@H]1C	-5	.	.	-1	.	.
N#C[C@H]1[C@H](c2ccccc2C2=CCCC2)[C@@H](CO)N1C(=O)NC1CCCC1	-5	.	.	.	.	.
CN(c1cccc(NC(=O)COc2ccc(Cl)cc2Cl)c1)S(C)(=O)=O	.	37*	-173	38	-66	.
Cc1cccc(C(=O)Nc2nnc(S(=O)(=O)N3CCOCC3)s2)c1	14	-1	-6	10	-21	21
CCCCCN=C(N)N/N=C/c1c[nH]c2ccc(OC)cc12	57*	5	107*	-79	97*	-96
CCN=C1NN=C(c2cc(C)n(Cc3ccco3)c2C)CS1	64*	.	.	.	80*	-79
CC1(CCC(=O)O)C(=O)CCC2C1CCC1(C)C2CCC1(C)O (stereo unspecified)	1	33*	4	-3	-7	8
CC1(C(=O)NCc2ccccc2)Cc2c(-c3cccc(C(N)=O)c3)ccnc2O1 (stereo unspecified)	58*	-2	51	-15	.	.
O=C(C[C@H]1CC[C@@H]2[C@H](COC[C@H](O)CN2Cc2nccs2)O1)NCc1ccccc1	-1	.	-18	3	.	.
CCS(=O)(=O)N1CCc2nc(-c3ccccc3)sc2C1	-80	39*	-135	13	-111	121*
COc1ccc(C(=O)COc2ccccc2C#N)cc1	-101	46*	-71	.	-50	.
CC1CCCN(C(=O)COC(=O)c2n[nH]c3ccccc23)C1 (stereo unspecified)	.	.	.	70*	-76	?
N#CC(C#N)=C1C=CC=CN1/C(=C\c1ccco1)C(=O)c1ccccc1	78*	-40	122*	.	104*	-103
COc1ccc(NC(=O)Nc2ccc3oc(C)nc3c2)cc1	-79	40*	-121	.	-42	44
CS(=O)(=O)N1[C@@H](C#N)[C@H](c2ccc(C#Cc3cccc(F)c3)cc2)[C@@H]1CO	-64	.	-27	26	.	.
Cc1cccc(C(=O)Oc2ccc(/C=N/NC(=O)c3cc(O)cc(O)c3)cc2)c1	.	1	-36	-4	-5	3
SMILES	EWS-Fli inh	Wnt act	PAX8 inh HTS	esBAF inh	TRPM1 prom inh	MITF TRPM1 HTS
C[C@H](CO)N1C[C@H](C)[C@H](CN(C)S(=O)(=O)c2ccc(C#N)cc2)Oc2ncc(C#Cc3ccccc3)cc2C1=O	-10	.	18	0	.	.
CCCNC(=O)N1CCC2(CC1)CN(C(C)=O)[C@H](CO)c1c2c2ccc(OC)cc2n1C	19	.	.	.	.	.
C[C@@H]1CN([C@H](C)CO)C(=O)c2cccc(NS(=O)(=O)c3ccc(Cl)cc3)c2O[C@H]1CN(C)Cc1ccc(C(=O)Nc2ccccc2N)cc1	35	.	-10	.	.	.
O=C(NC(=S)Nc1cccc([N+](=O)[O-])c1)c1ccccc1	-31	32*	-29	.	-16	.
CN(C)CCn1cnc2c(c1=N)C(c1ccccc1)c1ccc3ccccc3c1O2 (stereo unspecified)	21	5	-6	-14	93*	-93
O=C(Nc1cccnc1Cl)c1cc2ccccc2o1	-58	49*	-134	19	-71	71
COc1ccc2c3c(n(C)c2c1)[C@@H](CO)N(C(=O)CN(C)C)CC31CCN(Cc2nccs2)CC1	-10	.	.	.	.	.
CCOC(=O)c1cnc(-n2nc(C)cc2C)nc1N(C)C	.	29	-93	44*	-45	45
Fc1ccccc1CSc1nnc(-c2cccs2)o1	-93	42*	.	.	-91	106*
O=C(Nc1cccc(O)c1)c1noc2c1CCc1ccccc1-2	.	.	.	-33	-13	15
c1ccc2c(c1)ncn2CCOCCOCCn1cnc2ccccc21	.	.	.	7	13	-13
C/C=C/c1ccc([C@@H]2[C@H](CO)N(C(=O)NCCC)[C@H]2CNC(=O)C2CCC2)cc1	10	.	18	1	.	.
Brc1ccc2nc(-c3cccs3)c(NCC3CCCO3)n2c1 (stereo unspecified)	-19	3	-46	60*	-7	11
Cc1ccc(Sc2cnc3ccccc3n2)cc1	.	.	.	66*	-78	89*
C[C@@H]1CN([C@H](C)CO)C(=O)Cc2cc(NC(=O)c3ccncc3)ccc2O[C@H]1CN(C)Cc1ccc(C(=O)O)cc1	-6	.	-9	6	.	.
OC(c1ccc(F)cc1)c1nc(-c2cc3ccccc3o2)cs1 (stereo unspecified)	-106	-1	-161	70*	.	.
COc1ccc(N2C3=C(CC4=C2CC(C)(C)CC4=O)C(=O)CC(C)(C)C3)cc1	46	-1	.	5	87*	-87
O=C(Nc1nccs1)c1ccc(Cl)s1	-84	14	-133	52*	-38	41
COc1cc(C(C)=O)ccc1OCC(=O)NC(=O)Nc1ccc(C)cc1C	-2	2	-2	0	-3	8
COc1ccc(NC(=O)N(C)C[C@H]2OCCCC[C@H](C)Oc3ccc(NS(=O)(=O)c4ccccc4)cc3C(=O)N([C@@H](C)CO)C[C@H]2C)cc1	16	.	-13	.	.	.
C[C@@H]1CCCCO[C@@H](CN(C)Cc2ccc(C(=O)O)cc2)[C@@H](C)CN([C@H](C)CO)C(=O)c2cc(NS(=O)(=O)c3ccccc3)ccc2O1	-10	.	-3	0	.	.
COc1cccc(Nc2nc(-c3sc(NC(=O)c4ccccc4)nc3C)cs2)c1	-3	2	2	52*	19	-16
COc1ccc(S(=O)(=O)/N=C2/NC(=O)/C(=C/c3ccco3)S2)cc1	-8	-3	70*	.	11	-15
CCCOc1ccc(/C=N/NC(=S)Nc2ccccc2[N+](=O)[O-])c(O)c1	.	.	94*	.	.	.
COc1cccc(C(=O)Nc2sc3c(c2C(=O)O)CCCC3)c1	-207	26	-12	55*	-10	7
Cc1nc(SCC(=O)Nc2nc3ccccc3s2)c(C#N)c(C)c1C	87*	-30	108*	.	96*	-95
C[C@@H]1CN([C@@H](C)CO)C(=O)c2cc(NC(=O)CCCN(C)C)ccc2O[C@@H]1CN(C)S(=O)(=O)c1ccc(F)cc1	0	.	-15	0	.	.
CO[C@@H]1CN(C)C(=O)c2cc(NC(=O)C3CCC3)ccc2OC[C@H](C)N(C)C[C@@H]1C	0	.	-24	-8	.	.
